Measured values as given in PubChem BioAssay AID1259398 (Fisher Drug Discovery Resource Center, 2018).
Several values for one entry are separate records, joined by “and”; a condition that tells them apart may be missing. Equal entries are not always repeated. Among all 290,000 compounds or so, about 230 (0.079%) were called active. Shown is part of a subset that was picked to be rich in actives. Unmarked numbers belong to inactive results. Cut-off read from the data, not from the text of the source: active = inhibition above about 40%; inactive = the rest.

molecular target: Cyclic GMP-AMP synthase (Homo sapiens) (UniProt Q8N884); experiment: Biochemical Kinase-Glo luminescence primary assay, human cyclic GMP-AMP synthase inhibition (AID 1259398); conditions: recombinant h-cGAS, ATP depletion, at 12.5 µM, hits give high values;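 note: 0% = vehicle reaction and 100% = reaction without DNA for no activity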
Sequence (Q8N884 whole entry, looked up): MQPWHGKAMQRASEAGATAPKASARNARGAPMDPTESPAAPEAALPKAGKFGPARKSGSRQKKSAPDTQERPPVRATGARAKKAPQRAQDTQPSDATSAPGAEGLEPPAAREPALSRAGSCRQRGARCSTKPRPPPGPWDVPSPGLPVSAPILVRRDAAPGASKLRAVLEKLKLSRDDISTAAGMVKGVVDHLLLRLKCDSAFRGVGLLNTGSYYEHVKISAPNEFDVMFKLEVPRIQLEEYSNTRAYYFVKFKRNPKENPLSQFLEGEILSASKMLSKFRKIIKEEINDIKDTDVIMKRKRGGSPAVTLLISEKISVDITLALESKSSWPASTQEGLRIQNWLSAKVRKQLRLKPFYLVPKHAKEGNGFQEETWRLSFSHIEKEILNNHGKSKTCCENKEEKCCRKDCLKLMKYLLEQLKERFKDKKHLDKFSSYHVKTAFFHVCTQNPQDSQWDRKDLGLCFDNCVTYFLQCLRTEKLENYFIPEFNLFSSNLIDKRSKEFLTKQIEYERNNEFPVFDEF

| SMILES | inhibition |
| --- | --- |
| CC(C)n1nccc1NC(=O)CN(C)S(=O)(=O)c1ccc(Cl)s1 | -6.6% |
| Cn1c(CC2CCNCC2)nnc1SCc1noc(C2CCCO2)n1 (stereo unspecified) | -3.73% |
| Cc1ccc(CN(CCc2c[nH]c3ccccc23)C(=O)CN(C(=O)c2ccc([N+](=O)[O-])cc2)C(C)C)cc1 | -6.46% |
| CC(=O)Nc1ccccc1OS(=O)(=O)c1ccc(Br)cc1 | 0.158% and 5.4% |
| CC(CN1CCOCC1)NC(=O)N1CCCc2cc(F)c(F)cc21 (stereo unspecified) | -4.63% |
| Cc1ccc(S(=O)(=O)N2CCCC2c2nc3ccccc3[nH]2)c(C)c1 (stereo unspecified) | -4.68% |
| Cc1[nH]c(/C=C2\C(=O)Nc3ccc(S(=O)(=O)Cc4c(Cl)cccc4Cl)cc32)c(C)c1C(=O)N1CCC[C@@H]1CN1CCCC1 | 63.1% (active) |
| Cc1ccc(CN(Cc2nc3cc(C)ccc3o2)C(=O)CC(C)C)cc1 | -3.11% |
| CCc1c(C(=O)N2CCCC2)c(CC(C)C)nn1-c1ccc(Cl)cc1 | -4.87% |
| CC(Nc1nc2c(c(=O)[nH]c(=O)n2C)n1Cc1ccccc1)c1ccccc1 (stereo unspecified) | 2.23% |
| COC[C@@H]1CCCN1C(=O)c1ccc(-n2nc(-c3cccc(Cl)c3)cc2N)cc1 | 2.07% |
| Cc1noc(C)c1S(=O)(=O)N1CCCC1c1ccccn1 (stereo unspecified) | -4.73% |
| Cc1cccc(-n2ccc3nc(N4CCCCC4)ncc3c2=O)c1 | -4.1% |
| Cn1c(=O)[nH]c(=O)c2c1nc(N1CCN(Cc3ccccc3)CC1)n2Cc1cccc(Cl)c1 | -7.67% |
| Cc1c(C(=O)N2CCC(Cc3ccccc3)CC2)cnc2c(-c3cccc(C(F)(F)F)c3)cnn12 | -4.43% |
| O=C(O)CSc1nnc(CCc2ccccc2)n1-c1cccnc1 | -3.94% |
| CC(C)CNC(=O)c1c(O)nc2sccn2c1=O | -9.43% |
| CCc1nnc(CNc2cc(Cl)ccc2F)n1C | -5.8% |
| Cc1noc(C)c1CN1CCN2C=C(C(=O)NC3CCc4ccccc43)OC2=NC1=O (stereo unspecified) | -7.38% |

| SMILES | inhibition |
| --- | --- |
| C[N+](C)(CCCCCC[N+](C)(C)CCCN1C(=O)c2cccc3cccc(c23)C1=O)CCCN1C(=O)c2cccc3cccc(c23)C1=O | 90.3% (active) |
| Clc1ccccc1Cn1ncc2c(N3CCN(CCOc4cccc5ccccc45)CC3)ncnc21 | -10.9% |
| O=c1c(O)c(Br)ccc2c(Br)c(O)c(O)c(O)c12 | 70.1% (active) |
| Cc1cc(NC(=O)Cc2cccs2)n(-c2nc(-c3cccs3)cs2)n1 | -2.04% |
| O=C(c1cc(-c2ccccc2F)on1)N1CCc2ccc(O)cc2C1 | -0.786% |
| CC(C(=O)N1CCCCCC1)N1CCCC(C(=O)Nc2ccccc2)C1 (stereo unspecified) | -13.6% |
| CN(CCCOc1ccccc1Cl)C(=O)C1(N)CC1 | -6.84% |
| CCN1C(=O)N(Cc2cccc(OC)c2)C(=O)C12CCN(Cc1cn[nH]c1-c1ccc(F)cc1)CC2 | 11% |
| O=C(c1cc(Cn2ccc3ccccc32)[nH]n1)N1CCCC1c1nccs1 (stereo unspecified) | -1.07% |
| Cc1ccc(Nc2nc(N3CCN(c4ccc(F)cc4)CC3)nc3nccnc23)c(C)c1 | -2.31% |
| CCN1CCN(c2ccccc2NS(=O)(=O)c2cc(Br)ccc2OC)CC1 | -2.43% |
| C=CCN(Cc1ccccc1OC)C(=O)c1ccc(NC(C)=O)cc1 | 0.115% |
| Cc1ncc(CN(C)CC2CCN(c3ccccc3)C2)[nH]1 (stereo unspecified) | -4.21% |
| Cc1cc(=O)n(-c2ccc(S(=O)(=O)O)cc2C)[nH]1 | -8.43% |
| Cc1ccc(CSc2nc(=O)n(CCO)c3c2CCC3)cc1 | -6.25% |
| COc1cc(CN(C)C(=O)c2cc(N3CCN(c4cccc(C(F)(F)F)c4)CC3)nc3ccccc23)cc(OC)c1OC | -6.59% |
| CC(C)(CNC(=O)c1cc2cccc(F)c2o1)C1CCCCO1 (stereo unspecified) | -5.71% |
| O=C(CCSCc1ccccn1)NCc1ccc(Br)s1 | -8.25% |
| O=C(NNc1cccc(Cl)c1)[C@@H]1CCCN1c1nccc(Nc2ccccc2)n1 | -0.74% |

| SMILES | inhibition |
| --- | --- |
| Fc1cc(F)cc(-c2cncc(COc3ccc(F)cc3F)c2)c1 | 1.15% |
| CCOC(=O)c1[nH]c(C)c(C(=O)C(C)N(CCOC)C(=O)Nc2c(C)cccc2C)c1C (stereo unspecified) | -3.12% |
| c1ccc(Cc2nn3c(Cn4cnc5ccccc54)nnc3s2)cc1 | -1.85% |
| CCc1cnc2c(c1SCc1cccc(C(F)(F)F)c1)c(=O)n(C)c(=O)n2C | -9.29% |
| Cc1cccc(Cn2cccc2CN(Cc2ccc(F)cc2)C2CCCCC2)c1 | -1.66% |
| CCOC(=O)c1cc(-c2ccccc2)sc1NC(=O)CC1CCCC1 | -6.75% |
| CC(Cn1cncn1)NC(=O)C1CCN(C)C(=O)C1 (stereo unspecified) | -9.85% |
| CCOC(=O)C1CCCN(Cn2c(=O)c3ccccc3n3nc(C)cc23)C1 (stereo unspecified) | -0.416% |
| NC(=O)C1CCCN1C(=O)NC(=O)CSc1ccccc1Cl (stereo unspecified) | 20.8% |
| CCc1[nH]n(-c2ccc(Cl)c(Cl)c2)c(=O)c1C1=C([n+]2cccc(C)c2)C(=O)N(CC(C)C)C1=O | -10.4% |
| CC1(C)C(c2ccc(Cl)cc2)=[N+]([O-])C(C)(C)C(c2ccc(Cl)cc2)=[N+]1[O-] | -4.69% |
| N#CC1C(=N)C(C#N)(C#N)C(c2ccco2)C2CCCC=C12 (stereo unspecified) | -7.43% |
| N#CC(=C1NS(=O)(=O)c2ccccc21)c1nc2ccccc2n1Cc1ccccc1 | -6.01% |
| COCc1nnc2sc(Cc3ccc4c(c3)CCCC4)nn12 | 45.2% (active) |
| CS(=O)(=O)c1ccc(Oc2ccc3sc(=O)oc3c2)c([N+](=O)[O-])c1 | -8.14% |
| O=C(c1cnc(-c2ccncc2)nc1)N1CCOC(CCCc2ccccc2)C1 (stereo unspecified) | -8.45% |
| O=C(NCc1n[nH]c(=S)n1C1CC1)c1noc2c1CCCC2 | -5.91% |
| CCC(CO)N(Cc1ccc(F)cc1)Cc1c(C)nn(C)c1Cl (stereo unspecified) | -10.3% |
